Active and inactive are the calls of the source. No stated cut-off is given here; in the data, active means remaining activity below about 50%; inactive means the rest.
Each compound was assayed against Phospholipase D1 (Homo sapiens) (UniProt Q13393) (assay: cellular phospholipase D1 activity inhibition – Calu-1 cells, single concentration (AID 602144;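 further: tested at 200 nM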)). Settings: cellular PLD1 activity, active compounds read low.
Sequence of Phospholipase D1 (Homo sapiens) (Q13393 whole entry, looked up): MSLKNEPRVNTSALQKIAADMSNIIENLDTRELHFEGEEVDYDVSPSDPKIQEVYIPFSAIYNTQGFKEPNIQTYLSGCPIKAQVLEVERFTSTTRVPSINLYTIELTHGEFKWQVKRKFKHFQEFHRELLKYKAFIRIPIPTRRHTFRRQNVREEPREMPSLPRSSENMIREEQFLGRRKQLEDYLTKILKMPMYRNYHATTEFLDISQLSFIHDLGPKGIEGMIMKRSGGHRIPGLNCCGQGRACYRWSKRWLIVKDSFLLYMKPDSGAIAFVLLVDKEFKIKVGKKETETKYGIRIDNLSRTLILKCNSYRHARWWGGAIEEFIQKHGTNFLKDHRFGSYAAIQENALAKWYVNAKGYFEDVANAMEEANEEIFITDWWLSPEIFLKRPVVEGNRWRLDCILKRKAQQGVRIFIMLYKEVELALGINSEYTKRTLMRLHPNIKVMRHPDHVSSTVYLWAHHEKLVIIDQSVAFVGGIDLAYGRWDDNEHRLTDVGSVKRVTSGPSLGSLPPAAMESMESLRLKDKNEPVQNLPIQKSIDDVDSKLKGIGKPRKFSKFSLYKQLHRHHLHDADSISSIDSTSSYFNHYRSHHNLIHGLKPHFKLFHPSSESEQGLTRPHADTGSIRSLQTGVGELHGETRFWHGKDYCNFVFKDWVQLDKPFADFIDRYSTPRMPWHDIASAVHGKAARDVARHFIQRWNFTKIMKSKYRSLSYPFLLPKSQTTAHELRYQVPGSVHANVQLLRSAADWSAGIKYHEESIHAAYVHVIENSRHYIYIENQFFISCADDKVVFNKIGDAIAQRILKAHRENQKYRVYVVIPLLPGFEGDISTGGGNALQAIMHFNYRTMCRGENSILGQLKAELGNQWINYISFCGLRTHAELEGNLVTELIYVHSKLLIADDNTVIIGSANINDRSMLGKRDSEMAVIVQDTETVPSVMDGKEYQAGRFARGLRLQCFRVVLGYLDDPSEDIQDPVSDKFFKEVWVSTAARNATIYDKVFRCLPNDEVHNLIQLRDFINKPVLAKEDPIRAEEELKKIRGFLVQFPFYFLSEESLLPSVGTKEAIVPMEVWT
Sequence of Phospholipase D1 (Homo sapiens) (Q13393 whole entry, looked up): as above
With `O=C(Cc1ccc2ccccc2c1)NCCN1CCC(n2c(=O)[nH]c3ccccc32)CC1` the remaining activity was 87.7% (inactive). With `C[C@@H](CN1CCC2(CCc3ccccc32)CC1)NC(=O)c1cnc2ccccc2c1` the remaining activity was 129% (inactive). `O=C(NCCN1CCC(C(=O)NCc2ccc(Cl)cc2)CC1)c1ccc2ccccc2c1` was tested, and the remaining activity was 99.2% (inactive). For `C[C@@H](CN1CCC(n2c(=O)[nH]c3cc(I)ccc32)CC1)NC(=O)c1ccc(Cl)cc1`, the remaining activity was 15.5% (active). `CS(=O)(=O)NCCN1CCC(n2c(=O)[nH]c3ccccc32)CC1` was tested, and the remaining activity was 88% (inactive). For `O=C(NCCN1CCC(n2c(=O)[nH]c3ccccc32)CC1)Nc1ccccc1C(F)(F)F`, the remaining activity was 131% (inactive). In the case of `C[C@@H](CN1CCC(n2c(=O)[nH]c3ccccc32)CC1)NC(=O)c1ccco1`, the remaining activity is reported as 41.7% (active). `CC(C(=O)NCCN1CCN(c2ccncc2)CC1)(c1ccccc1)c1ccccc1` was tested, and the remaining activity was 204% (inactive). In the case of `CC(C)[C@@H](CN1CCC(n2c(=O)[nH]c3ccccc32)CC1)NC(=O)c1cc2cc(F)ccc2[nH]1`, the remaining activity is reported as 69.6% (inactive). With `C[C@@H](CN1CCC(c2nc3ccccc3[nH]2)CC1)NC(=O)c1ccc2ccccc2c1` the remaining activity was 58.7% (inactive). In the case of `Cn1c(=O)n(C2CCN(CCNC(=O)[C@H]3C[C@@H]3c3ccccc3)CC2)c2ccccc21`, the remaining activity is reported as 76.2% (inactive). With `C[C@@H](CN1CC=C(n2c(=O)[nH]c3ccccc32)CC1)NC(=O)c1ccc2ccccc2c1` the remaining activity was 0.0151% (active). For `O=C(NCCN1CCC(n2c(=O)[nH]c3cc(I)ccc32)CC1)c1ccc(Cl)cc1`, the remaining activity was 15.6% (active). In the case of `O=c1[nH]c2ccccc2n1C1CCN(CCN2CCCC2)CC1`, the remaining activity is reported as 112% (inactive). In the case of `O=C(NCCN1CCN(c2ccncc2)CC1)c1ccccc1-c1ccccc1`, the remaining activity is reported as 147% (inactive). In the case of `Cc1cccc(C(=O)NCCN2CCC(n3c(=O)[nH]c4ccccc43)CC2)n1`, the remaining activity is reported as 26.7% (active). With `O=C(NCCN1CCC2(C=Cc3ccccc32)CC1)[C@H]1C[C@@H]1c1ccccc1` the remaining activity was 107% (inactive). In the case of `C[C@@H](CN1CCC(n2c(=O)[nH]c3ccccc32)CC1)NC(=O)c1cc2cc(F)ccc2[nH]1`, the remaining activity is reported as 30.1% (active). For `O=C(NCCN1CCC(n2c(=O)[nH]c3ccccc32)CC1)C1CCc2ccccc2C1` (stereo not given), the remaining activity was 77.8% (inactive). For `O=C(NCCN1CCC(n2c(=O)[nH]c3ccccc32)CC1)Nc1ccccc1F`, the remaining activity was 102% (inactive). `O=C1c2ccccc2C(=O)N1CCN1CCC(n2c(=O)[nH]c3cc(Cl)ccc32)CC1` was tested, and the remaining activity was 107% (inactive). In the case of `Cc1ccc(C(=O)NCCN2CCN(c3ccncc3)CC2)cc1`, the remaining activity is reported as 148% (inactive). In the case of `C[C@@H](CN1CCC(n2c(=O)[nH]c3ccccc32)CC1)NC(=O)c1ccc(Cl)c(Cl)c1`, the remaining activity is reported as 20.9% (active). With `C[C@@H](CN1CCC(n2c(=O)[nH]c3ccccc32)CC1)NC(=O)c1ccc(F)c(F)c1` the remaining activity was 21.3% (active). `O=C(NCCN1CCC(c2nc3ccccc3[nH]2)CC1)C1CC1c1ccccc1` (stereo not given) was tested, and the remaining activity was 56.9% (inactive). With `CC(C(=O)NCCN1CCC(n2c(=O)[nH]c3ccccc32)CC1)(c1ccccc1)c1ccccc1` the remaining activity was 104% (inactive). In the case of `O=C(NCCN1CCC(n2c(=O)[nH]c3ccccc32)CC1)C1(c2ccccc2)CCC1`, the remaining activity is reported as 127% (inactive). With `CC(C)[C@@H](CN1CCC(n2c(=O)[nH]c3ccccc32)CC1)NC(=O)[C@@H]1C[C@H]1c1ccccc1` the remaining activity was 82.9% (inactive). `C[C@@H](CN1CCC(n2c(=O)[nH]c3ccccc32)CC1)NC(=O)CSc1ccccc1` was tested, and the remaining activity was 48.1% (active). In the case of `C[C@H](CN1CCC(n2nnc3ccccc32)CC1)NC(=O)c1ccc2ccccc2c1`, the remaining activity is reported as 27.1% (active). For `O=C(NCCN1CCC(n2c(=O)[nH]c3ccccc32)CC1)C1CCCCCC1`, the remaining activity was 98.9% (inactive). With `Cc1ccc(C(=O)N[C@@H](C)CN2CCC(n3c(=O)[nH]c4ccc(F)cc43)CC2)cc1` the remaining activity was 27.4% (active). In the case of `O=c1[nH]c2ccccc2n1C1CCN(CCNS(=O)(=O)c2ccc(Cl)cc2)CC1`, the remaining activity is reported as 137% (inactive). With `CCNC(=S)NCCN1CCC(n2c(=O)[nH]c3ccccc32)CC1` the remaining activity was 144% (inactive). For `Cc1ccc(C(=O)NCCN2CCN(c3ccccn3)CC2)cc1`, the remaining activity was 111% (inactive). For `O=C(NCCN1CCC(n2c(=O)[nH]c3ccccc32)CC1)c1ccc2cccc3c2c1CC3`, the remaining activity was 93.4% (inactive). With `O=C(NCCN1CCC(n2c(=O)[nH]c3ccccc32)CC1)c1cc(-c2ccccc2)no1` the remaining activity was 62.9% (inactive). For `O=C(NCCN1CCC(n2c(=O)[nH]c3ccccc32)CC1)c1ccc(-c2ccccc2)o1`, the remaining activity was 38.7% (active). For `Cn1c(C2CCN(CCN)CC2)nc2ccccc21` (tested in a mixture with another compound), the remaining activity was 75% (inactive). `O=c1[nH]c2ccccc2n1C1CCN(CCNC(=S)Nc2ccc(Cl)c(Cl)c2)CC1` was tested, and the remaining activity was 170% (inactive).
